Among the data in PubChem BioAssay (NCI) are growth values, retold here.

Holding throughout (assay): NCI-60 one-dose screen, 48 h (100 = growth as untreated, 0 = no growth, -100 = all killed)
Holding throughout (details): 10 µM unless noted

Assay [1] deals with SK-MEL-2 melanoma.
Assay [2] deals with EKVX NSCLC.
In assay [3] the test system is SN12C renal.
In assay [4] the test system is UO-31 renal.
Assay [5] deals with ACHN renal.
Assay [6] has as its system CAKI-1 renal.
The test system of assay [7] is A498 renal.
The subject of assay [8] is CCRF-CEM leukemia.
Assay [9] concerns MOLT-4 leukemia.
In assay [10] the test system is TK-10 renal.

Molecules are shown by their SMILES. Compounds without any hit were thinned out: in the full panel of roughly 83,000, 20% have a hit.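 A percent growth of 40 corresponds to 60% growth inhibition; 0 means no net growth; -100 means all cells died. Active threshold: below 10.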 Unmarked numbers belong to inactive results. Active and inactive are the calls of the source.

`Cc1ccc(Cc2cnc(NC(=O)/C=C/c3cccc(C)c3)s2)cc1`: the growth in assay [1] was 51.6%; in assay [2], 29.4%; in assay [3], 31.4%; in assay [4], 33.7%; in assay [5], 12.1%; in assay [6], 12.5%. The growth in assay [7] is -5.43% (active); in assay [8] it was 9.04% (active); in assay [9], 16.7%.
Consider `O=S(=O)(NCCNc1cc(-c2cn(-c3ccccc3)nc2-c2cccc(O)c2)ccn1)c1ccc(Cl)cc1`, for which the growth in assay [1] was 34.9%; in [2] it was 52.1%; in assay [3], 39.4%; in assay [4], 23%; in assay [5], 28.5%; in [6] it was 41%. The growth in assay [7] is 34.9%; in assay [8], 9.05% (active); in assay [9] it was 8.1% (active).
On to `C=C1C(=O)O[C@H]2[C@H]1CC/C(COC(=O)N[C@H](Cc1c[nH]c3ccccc13)C(=O)OC)=C\CC[C@@]1(C)O[C@@H]21`, for which the growth in assay [1] is 70.4%; in [2], 63.6%; in assay [3], 41.7%; in assay [4], -4.81% (active); in assay [5], -17.7% (active); in assay [7], 83%. In addition, the growth in [8] is 2.23% (active); in assay [9], 4.53% (active).
Consider `Nc1c(C(=O)Nc2c(Cl)cccc2Cl)sc2nc3c(cc12)CCCC3`, for which the growth in assay [1] was 75.8%; in [2], 102%; in assay [3], 69.6%; in assay [4], 84.3%; in assay [5], 87.7%; in [6], 79.3%. The growth is 79.7% in assay [7], 55.1% in [8] and 46.9% in assay [9].
On to `Cc1ccc2[nH]cc(-c3nc(-c4cn(C)c5ncccc45)cs3)c2c1`, for which the growth in [1] is 89.4%; in assay [2] it was 59.5%; in [3] it was 87.8%; in assay [10] it was 95%; in [5], 79.6%; in [6], 77.9%. Besides, the growth in assay [7] was 72.2%; in assay [8] it was 58.5%; in assay [9] it was 53.3%.
Regarding `NC(=O)NCC1CCCCC1`, the growth was 105% in assay [1]; 96.6% in assay [2]; 106% in assay [3]; 92.9% in assay [4]; 106% in [5]; 89.3% in assay [6]. Moreover, the results for the growth in [7], in assay [8] and in assay [9] were 104%, 99.3% and 91.9%, respectively.
On to `Nc1c(C(=O)Nc2c(Cl)cccc2Cl)sc2nc3c(cc12)C(=O)CCC3`, for which the growth is 27.3% in [1]; 76% in [2]; 47.6% in assay [3]; 48.3% in [4]; 50.9% in assay [5]; 41.5% in assay [6]. The growth in assay [8] was 54.8%; in [9], 65.3%.
Take `C#Cc1cccc(NC(=O)C2CCCN(C(=O)CCl)C2)c1` (centres undefined): the growth is 75.7% [8.25 µM] in assay [1]; 95.7% [8.25 µM] in assay [2]; 9.7% [8.25 µM] (active) in assay [3]; -56.7% [8.25 µM] (active) in assay [4]; -96.3% [8.25 µM] (active) in assay [5]; 33.8% [8.25 µM] in assay [6]. Besides, the growth was 99.2% [8.25 µM] in assay [7], -25.9% [8.25 µM] (active) in assay [8] and -7.04% [8.25 µM] (active) in [9].
`O=C1C=Cc2ncccc2C1=O`: the growth is 114% in assay [1]; 64.7% in assay [2]; 65.2% in assay [3]; 68.3% in assay [4]; 76.1% in assay [5]; 81.2% in [6]. The growth was 125% in assay [7], -37.5% (active) in [8] and 0.968% (active) in assay [9].
Take `N#C/C(=C\c1ccc(-c2cccc(C(F)(F)F)c2)o1)c1nc(-c2ccco2)cs1`: the growth in assay [1] was 103%; in assay [2], 43%; in [3] it was 89.2%; in assay [4], 62.8%; in assay [5], 87.2%; in assay [6], 87.1%. The growth was 104% in assay [7] and 93% in assay [9].
For the molecule `COc1ccc2c(c1)c(-c1nc(-c3cn(C)c4ncccc34)cs1)cn2CCCN1CCCCC1`, the growth was 102% in assay [1]; 61.6% in assay [2]; 76.2% in [3]; 62.9% in assay [4]; 89.7% in assay [10]; 1.33% (active) in assay [5]. The growth in assay [8] is 2.69% (active); in assay [9], 23.4%.
Consider `Fc1ccc2c(c1)c(-c1nc(-c3c[nH]c4ncccc34)cs1)cn2CCCN1CCCCC1`, for which the growth in assay [1] is 106%; in assay [2], 66%; in [3] it was 63.1%; in [4] it was 44.4%; in assay [5], 71.7%; in assay [7] it was 77.8%. Moreover, the growth in assay [8] is 8.52% (active); in assay [9] it was 12.9%.
`Nc1ccc(Br)cn1`: the growth in [1] was 98.8%; in [2], 110%; in assay [3], 96.3%; in [4], 93.4%; in [5] it was 109%; in assay [6] it was 113%. The growth is 80.4% in [8] and 91.5% in assay [9].
As to `NCCNc1nc(-c2ccccc2)nc2nc(-c3ccccc3)oc12`, the growth in [1] is 107%; in [2] it was 102%; in assay [3], 80.6%; in assay [4], 69.6%; in [5], 79%; in [7], 90%. In addition, the growth in [8] was 91.5%; in assay [9] it was 73.6%.
On to `COc1cc2ncnc(Nc3ccc(OCc4cccc(F)c4)c(Cl)c3)c2cc1NC(=O)C1CCCC1`, for which the growth is 86.2% in [1]; 37.6% in assay [2]; 85.2% in assay [3]; 30.5% in assay [4]; 47.6% in assay [5]; 55.9% in [6]. Further, the growth was 20.8% in assay [7], 92.6% in assay [8] and 84% in assay [9].
As for `Cn1cccc1/C=C1/SC(=S)N(CCc2ccc(O)cc2)C1=O`, the growth in assay [1] was 64.7%; in [2] it was 61%; in assay [3], 60%; in assay [4], 53.7%; in assay [5] it was 59.9%; in assay [7] it was 81.8%. Moreover, the figures for the growth in assay [8] and in assay [9] were 21.9% and 31%, respectively.
`O=C1C(=O)c2ccccc2C(O)=C1CCCc1ccc(C2CCCCC2)cc1`: the growth is 104% in [1]; 60.2% in assay [2]; 43.2% in assay [3]; 75.9% in [4]; 37% in [5]; 19.7% in [6]. In addition, the growth in assay [7] was 56.7%; in [8] it was 9.07% (active); in assay [9] it was 29.2%.
With `CCCC(=O)N1CCCCC1CC` (centres undefined), the growth in [1] is 109%; in assay [3], 105%; in assay [4], 108%; in [10], 113%; in assay [5], 97.1%; in assay [7] it was 90.8%. Also, the growth in assay [8] was 95.3%; in assay [9], 113%.
Take `COc1cc(-c2cc(-c3nc4ccc(F)cc4[nH]3)[nH]n2)cc(OC)c1OC`: the growth was 17.5% in assay [1]; 33.8% in [3]; 26.1% in assay [4]; 63.7% in assay [10]; 19.6% in assay [5]; 28.4% in assay [6]. Moreover, the growth in assay [7] was 8.73% (active).
Turning to `COc1ccc(NC(=O)c2ccc3c(c2)nc(-c2cc4ccccc4[nH]c2=O)n3-c2cc(C(C)(C)C)[nH]n2)cc1`, the growth in assay [1] was 99.7%; in assay [3], 93.2%; in [4], 86.3%; in assay [10], 107%; in [5] it was 97.1%; in [6], 97.2%. Moreover, the growth in assay [7] was 85.8%; in assay [9], 63.1%.
Regarding `COc1ccc2nc(-c3cc(-c4cc(OC)c(OC)c(OC)c4)n[nH]3)[nH]c2c1`, the growth is -29.9% (active) in assay [1]; 21% in [3]; -1.85% (active) in assay [4]; 31.7% in assay [10]; 21.5% in assay [5]; 26.8% in [6]. For the same molecule, in assay [7], the growth was 15.5%.
With `O=C1NC(=Nc2ccc(S(=O)(=O)Nc3nccs3)cc2)S/C1=C\c1coc2ccccc2c1=O`, the growth in assay [1] was 133%; in assay [3], 95.3%; in assay [4], 82.6%; in [10] it was 133%; in assay [5], 98.6%; in [6] it was 103%. Besides, the growth in [7] is 101%.
Turning to `O=c1c2sc3ncc(Br)cc3c2ncn1-c1cccc(Cl)c1`, the growth in assay [1] was 96.3%; in assay [3] it was 64.5%; in assay [4] it was 52.1%; in assay [10], 73.6%; in assay [5], 28%; in [6], 98.8%. Besides, the growth in assay [7] is 71.7%.
For `COC(=O)[C@@H]1[C@H]2C[C@H]3c4[nH]c5cc(OC)ccc5c4CCN3C[C@@H]2C[C@H](OC(=O)/C=C/c2ccnc(OC)c2)[C@H]1OC`, the growth is 106% in assay [1]; 99.2% in assay [3]; 67.5% in [4]; 87.3% in assay [10]; 66.1% in [5]; 79.4% in assay [7]. In addition, the growth in assay [8] was 93.7%; in [9], 75.9%.
In the case of `Cc1nn2c(-c3nc4cc(Cl)c(Cl)cc4[nH]3)c(-c3ccc(F)cc3)nc2s1`, the growth is 57.9% in [1]; 34% in assay [3]; -67.1% (active) in assay [4]; -33.1% (active) in assay [10]; 9.13% (active) in assay [5]; 13% in [6]. The growth was 29.8% in assay [7], 66.5% in [8] and 76.3% in assay [9].
Take `COc1cc(-c2cc(-c3nc4ccccc4[nH]3)[nH]n2)cc(OC)c1OC`: the growth in assay [1] was 47.4%; in assay [3], 65.8%; in assay [4] it was 39.8%; in assay [10], 70.3%; in [5], 39.3%; in assay [6], 38.8%. Further, the growth in assay [7] is 17.2%.
On to `CC(C)(C)c1cc(-n2c(-c3ccc(Cl)cc3)nc3cc(C(=O)Nc4ccc(Cl)cc4)ccc32)n[nH]1`, for which the growth in [1] was 75.8%; in assay [3] it was 66.9%; in [4], 28.5%; in assay [10], 50.8%; in assay [5] it was 38.4%; in [6], 32%. Moreover, the growth in assay [7] was 48%; in assay [8], 62.5%; in [9], 45.7%.
Turning to `COc1cc(C(=O)/C=C/c2cc(-c3ccc4c(c3)OCO4)n[nH]2)cc(OC)c1OC`, the growth in assay [1] is 84.7%; in [3], 25.7%; in [4], 39.4%; in [10], 67%; in assay [5], 42.7%; in assay [6] it was 66.3%. Besides, in [7], the growth is 4.49% (active).
On to `O=C(CI)Nc1ccc(O)c2ccccc12`, for which the growth is -1.68% (active) in assay [1]; -34.9% (active) in assay [3]; -28.7% (active) in assay [4]; -34% (active) in assay [10]; 6.99% (active) in [5]; 95% in assay [7]. The growth in assay [8] was -26.7% (active); in assay [9], -23.6% (active).
In the case of `COc1cc(-c2cc(-c3nc4cc(Cl)c(Cl)cc4[nH]3)[nH]n2)cc(OC)c1OC`, the growth in assay [1] is 86.5%; in assay [3], 69.7%; in assay [4] it was 43.2%; in [10] it was 107%; in [5] it was 46.8%; in [6], 84.6%. Moreover, the growth in [7] is 67.4%.
